An excerpt weighted towards active compounds, which were near 3.4% of everything screened.
OTUD3 block: human OTUD3 deubiquitinase inhibition | inhibition, % at 25 µM | purified OTUD3, Ub-rhodamine fluorescence, 2 h | 0.7% of 47,000 active | Q5T2D3
Target sequence (Q5T2D3 whole entry, looked up): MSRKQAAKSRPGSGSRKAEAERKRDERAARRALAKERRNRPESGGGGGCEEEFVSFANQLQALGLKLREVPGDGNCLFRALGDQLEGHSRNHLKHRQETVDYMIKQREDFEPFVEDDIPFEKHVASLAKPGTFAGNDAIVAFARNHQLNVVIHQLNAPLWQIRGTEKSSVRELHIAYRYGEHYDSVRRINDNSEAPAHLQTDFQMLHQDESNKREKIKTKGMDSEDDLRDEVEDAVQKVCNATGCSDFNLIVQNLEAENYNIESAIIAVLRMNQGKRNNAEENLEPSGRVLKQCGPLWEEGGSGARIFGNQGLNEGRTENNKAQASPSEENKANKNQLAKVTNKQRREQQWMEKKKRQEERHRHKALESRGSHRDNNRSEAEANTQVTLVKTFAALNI
USP28 inh: inhibitors of human USP28 deubiquitinase; Q96RU2; purified USP28, Ub-rhodamine cleavage fluorescence, 30 min; inhibition, % at 25 µM; 3% of 47,000 active; AID 1645857
Numbers without * were called inactive; / = no result shown. Cut-off read from the data, not from the text of the source: active = inhibition above about 30%; inactive = the rest.

SMILES	OTUD3 block	USP28 inh
CNc1nc2c(c(=O)n1C)CN(C(=O)Nc1cccc3ccccc13)CC2	59*	43*
CCn1ccc2c(cc(C(=O)Nc3cccc(F)c3)n2C)c1=O	-4	43*
O=C(OCC(Cc1ccccc1)N1Cc2ccccc2C1=O)c1ccccc1Cl (stereo unspecified)	21	7
Cc1nc(-c2ccccc2)n(Cc2ccc(F)cc2)c(=O)c1CCO	-6	33*
O=C(c1cnc2[nH][nH]c(=O)c2c1)c1cc(Cl)cc(Cl)c1O	71*	55*
COc1cccc(CSC2=NS(=O)(=O)c3ccccc3N2)c1	8	8
O=C(CCc1cccnc1)N1CCCC2(CCCN2Cc2cccc(F)c2)C1 (stereo unspecified)	-2	9
Cc1nc(NCc2ccccc2F)ncc1C(=O)NCCC1=CCCCC1	-11	1
CCN1CCc2c(OCC(=O)Nc3cc(C(F)(F)F)ccc3Cl)cccc2C1=O	29	33*
CC1(C)C(O)CCC2(C)C1CCC1(C)C2C(=O)C=C2[C@@H]3C[C@@](C)(C(=O)O)CCC3(C)CC[C@]21C (stereo partly specified)	23	29
O=C(Nc1ccc(Cl)cc1)c1cccc(OCc2ccccc2)c1	-1	1
CCc1cccc2c(C(=O)COC(=O)C(CCSC)NC(=O)c3ccc([N+](=O)[O-])cc3Cl)c[nH]c12 (stereo unspecified)	14	12
Cc1nccn1Cc1nc(-c2ccccc2F)no1	15	16
Cc1nc2cc(-c3noc(-c4cccc5[nH]ccc45)n3)ccc2o1	-6	42*
CC(C)c1cnn2c(NCc3ccccc3)cc(NCCCCCCN)nc12	-8	40*
CCOc1ccccc1/C=C/C12NC(=O)CN1c1ccccc1C2(C)C (stereo unspecified)	-26	-72
CC1(C)Cc2ccccc2-c2[nH]c(=O)n(-c3ccc(F)cc3)c(=O)c21	-3	-15
CCCCCCCc1cc(OC(=O)c2c(CCCCCCC)cc(O)cc2O[C@@H]2O[C@H](CO)[C@H](O)[C@H](O)[C@H]2O)cc(O)c1C(=O)O	100*	100*
CCOc1ccccc1NC(=O)Nc1cccn2nc(C)nc12	-7	1
O=C(c1ccncn1)N1CCCC(c2ncc(Cc3cccc(Cl)c3)o2)C1 (stereo unspecified)	10	17
O=C(Cn1c(CSc2ccccc2)nc2ccccc21)Nc1ccccc1F	10	65*
Cc1nc(-c2ccccc2)n(Cc2ccccc2)c(=O)c1CCO	-3	/
O=C(Nc1ccc(F)cc1)Nc1ccccc1OCc1cc(=O)n2ccccc2n1	33*	31*
O=C1CC(O)C(O)c2cccc(O)c21 (stereo unspecified)	26	34*
CC(=O)Nc1cccc(C(=O)Nc2ccc(N3CCCC3=O)cc2)c1	17	22
SMILES	OTUD3 block	USP28 inh
O=C(COC(=O)c1ccccc1NS(=O)(=O)c1ccc2c(c1)OCCO2)c1ccc([N+](=O)[O-])cc1	-10	-11
CN1C(=O)COc2cc(-c3noc(C(=O)NCCc4ccccc4)n3)ccc21	10	13
CCc1ccc(NC(=O)Cc2nc(-c3ccc(O)cc3O)cs2)cc1	-2	/
CC(C)C(NS(=O)(=O)c1ccccc1)C(=O)OCC(=O)Nc1ccc2c(c1)OCO2 (stereo unspecified)	13	8
COc1ccc(S(=O)(=O)N2CCN(c3ccnc4cc(Cl)ccc34)CC2)cc1	0	0
O=C(CC1(O)C(=O)N(Cc2cccc3ccccc23)c2ccccc21)c1ccccc1Cl (stereo unspecified)	17	28
Cc1csc(-c2[nH]ncc2-c2ccsc2)n1	11	34*
O=S(=O)(N1CCCC1)N1C[C@H]2CC(OCc3ccccc3)C[C@H]2C1 (stereo partly specified)	14	10
c1ccc(COc2ncnc3scc(-c4ccccc4)c23)cc1	3	34*
O=C(c1ccco1)N1CCN=C1SCc1ccc([N+](=O)[O-])cc1	12	61*
O=c1c(NCc2ccccc2Cl)nccn1Cc1ccc(F)cc1	26	30*
Cn1c(=O)c(C2CCCC2=O)nc2c(OCc3ccccc3)nc(N)nc21 (stereo unspecified)	-55	-73
Cc1ccc(CN2CC[C@H](c3nc4c(C(N)=O)cccc4[nH]3)C2)cc1	-18	-17
COCCCn1c(C(=O)N(Cc2ccccc2)Cc2ccccc2)cc2c(=O)n3cccc(C)c3nc21	2	1
Cc1ccc(NC(=O)CC2C(=O)N(Cc3ccccc3)c3nc4ccccc4n32)cc1 (stereo unspecified)	-9	0
N#Cc1ccc(CC2(Cc3ccc(C#N)cc3)C(=O)N(Cc3ccccn3)C(=O)c3ccccc32)cc1	13	20
Cc1c(CC(=O)N2CCN(c3ncccn3)CC2)c(=O)oc2cc(O)ccc12	7	-3
CC(C)c1nc2sc3c(NCCCN4CCOCC4)ncnc3c2c2c1CCC2	-7	48*
Cc1c(-c2noc(-c3ccco3)n2)nnn1Cc1cccc(F)c1	-3	7
Cc1ccc(NC(=O)CN2c3ccccc3S(=O)(=O)c3ccccc32)c(C)c1	0	0
COc1ccccc1/C=C/C(=O)Nc1nc2n(n1)C(c1ccc(Cl)cc1)CC(=O)N2 (stereo unspecified)	37*	23
CCOC(=O)C1CCCN(Cc2cc(=O)oc3cc(C)c(C(C)C)cc23)C1 (stereo unspecified)	0	0
Cc1ccc(NC(=O)Cc2nnc3cc(-c4nc(C)no4)ccn23)cc1	30*	42*
COc1ccc(S(=O)(=O)N(C)Cc2cccs2)cc1OC	18	68*
O=C(c1ccccc1)N1CC[C@@H]2Oc3ccccc3S(=O)(=O)N(CC3CC3)[C@H]2CC1	8	10
SMILES	OTUD3 block	USP28 inh
CCOc1cccc(-c2noc(-c3nn(-c4cccc(C)c4)ccc3=O)n2)c1	0	-7
CC(Cc1ccco1)NC(=O)c1cccc(NC(=O)c2nnc(C3CC3)s2)c1 (stereo unspecified)	2	0
CCCCCCCc1cc(O)cc(OC(=O)c2c(CCCCCCC)cc(O)cc2O[C@H]2O[C@H](C(O)CO)[C@@H](O)[C@@H]2O)c1 (stereo partly specified)	0	83*
O=C(NC1CCCC1)c1cc(-c2cccnc2)n(-c2ccccc2)n1	13	20
COc1cccc(-c2ccc3nc(C4CCN(C(=O)N(C)C)CC4)nn3c2)c1	6	30*
COc1ccc(-n2ccc(=O)c(-c3nc(-c4ccccc4F)no3)n2)cc1OC	6	63*
CCN1CC[C@@H]2[C@H]1C(=O)N(C)[C@@H](Cc1ccccc1)C(=O)N2C	-2	-4
Cc1ccc(C(=O)c2cn(CC(=O)Nc3ccccc3)c3ccccc3c2=O)cc1	16	23
Cc1cccc(CC(=O)N2CCN=C2SCc2ccccc2)c1	8	16
Nc1nonc1C(=O)NCCNCc1cccc(OCc2ccc(Cl)cc2)c1	-3	56*
O=C(Nc1ccc(CN2CCOCC2)cc1)c1cccc([N+](=O)[O-])c1	0	0
CC(C)N1CCn2c(nc3cc(NC(=O)c4cccnc4)ccc32)C1	-5	19
O=C1CSCC(=O)N1c1ccc2c(c1)OCO2	-2	5
CCN(CC(=O)NC(C)(C)C)C(=O)C1CCN(S(=O)(=O)c2ccccc2)CC1	13	6
O=C(Cc1ccc(F)cc1)N1CCCC(c2[nH]nc3nccnc23)C1 (stereo unspecified)	-4	/
COc1cccc(C(=O)N[C@@H]2CC[C@@H](Oc3ccccc3)[C@H](O)[C@H]2O)c1	9	5
O=C1CC[C@H](O)c2cccc(O)c21	21	3
COc1ccc2[nH]c3c(c2c1)CCN1C(=O)N([C@@H](C)C(=O)NC(C)CCc2ccccc2)C(=O)[C@]31C (stereo partly specified)	-20	-17
CCCC1Cc2c(sc3nc(SCc4cccc(F)c4)nc(N)c23)CO1 (stereo unspecified)	0	4
